Test results: PubChem BioAssay
Numbered stars: 1 amine (or outer) side, 2 acyl side, 3 side chain; on linkers, the order of the positions; unused ones are H or OH. Bridge positions count the residues as written; N and C are the ends. Square brackets hold non-standard residues; d marks the D form. Peptide text beside a SMILES is read from it. I, II: the chains in the order shown. * marks the point of attachment. ξ: configuration not given here. Actinocin(9to1) = Cc1c2oc3c(C)ccc(C(=O)[*:1])c3nc-2c(C(=O)[*:2])c(N)c1=O; ΔAla(E,3-NHCONH2) = NC(=O)N/C=C(/N)C(=O)O; X1 = NC1=NCCC(C(N[*:1])C(=O)[*:2])N1; Heptanoyl(6-Me) = CC(C)CCCCC(=O)*; NMeV = CN[CH](C(=O)O)C(C)C; ξβ3hOrn = NCCCC(N)CC(=O)*; Orn = NCCC[CH](N)C(=O)O; Dab = NCC[CH](N)C(=O)O; Dap = NC[CH](N)C(=O)O; Sar = CNCC(=O)O

Experiment: EMT-state selective cytotoxicity in co-culture – imaging, PC-3E GFP, TEM4-18 mCherry, primary screen (AID 1345086);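 further: cells exposed to compound for 72 h before imaging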
Conditions: PC-3E GFP / TEM4-18 mCherry co-culture, imaging cell counts; measured here: epithelial PC-3E GFP cell survival; at 1 µM

Row | SMILES | normalised cell number
1 | CC(C)c1c(C(=O)c2ccccc2)c(-c2ccccc2)c(-c2ccc(F)cc2)n1CC[C@@H](O)C[C@@H](O)CC(=O)O | 1.3
2 | CCC(C)C(=O)O[C@H]1C[C@H](O)C=C2C=C[C@H](C)[C@H](CC[C@@H](O)C[C@@H](O)CC(=O)O)C21 (stereo partly specified) | 1.19
3 | C#C[C@]1(OC(C)=O)CCC2C3CCC4=C/C(=N/O)CCC4C3CC[C@@]21CC (stereo partly specified) | 1.02
4 | CC(=O)O[C@]1(C(C)=O)CCC2C3C=C(Cl)C4=CC(=O)CC[C@]4(C)C3CC[C@@]21C (stereo partly specified) | 1.04
5 | N[C@H](Cc1cc(I)c(Oc2ccc(O)c(I)c2)c(I)c1)C(=O)O | 1.02
6 | CC(C)(C)NC[C@H](O)COc1ccccc1C1CCCC1 | 1.13
7 | COCC1=C(C(=O)OC(C)OC(=O)OC(C)C)N2C(=O)[C@@H](NC(=O)/C(=N/OC)c3csc(N)n3)[C@H]2SC1 (stereo partly specified) | 0.94
8 | CCCCCCCCCCC[C@@H](C[C@H]1OC(=O)[C@H]1CCCCCC)OC(=O)[C@@H](CC(C)C)NC=O | 0.96
9 | Cc1c2oc3c(C)ccc(C(=O)OC(C)C4NC(=O)C(C(C)C)N(C)C(=O)CN(C)C(=O)C5CCCN5C(=O)C(C(C)C)NC4=O)c3nc-2c(C(=O)OC(C)C2NC(=O)C(C(C)C)N(C)C(=O)CN(C)C(=O)C3CCCN3C(=O)C(C(C)C)NC2=O)c(N)c1=O (stereo unspecified) (I: cyclo([Sar][NMeV]TVP) / II: cyclo([Sar][NMeV]TVP); linker I:3-II:3 via Actinocin(9to1); configuration not given here) | 0.25
10 | OC[C@H]1OC([S-])[C@H](O)[C@@H](O)[C@@H]1O.[Au+] (stereo partly specified) | 1.15
11 | CC(C)=CCC/C(C)=C/COc1ccc2ccc(=O)oc2c1 | 0.93
12 | NC(Cc1c[nH]c2ccccc12)C(=O)O (stereo unspecified) | 0.98

Same assay, conditions: PC-3E GFP / TEM4-18 mCherry co-culture, imaging cell counts; measured here: mesenchymal TEM4-18 mCherry cell survival; at 1 µM

Row | SMILES | normalised cell number
13 | CO/N=C(\C(=O)NC1C(=O)N2C(C(=O)OCOC(=O)C(C)(C)C)=C(/C=C\c3scnc3C)CSC12)c1csc(N)n1 (stereo unspecified) | 1.12
14 | CC(C)CC1NC(=O)C(CCCN)NC(=O)C(C(C)C)NC(=O)C2CCCN2C(=O)C(Cc2ccccc2)NC(=O)C(CC(C)C)NC(=O)C(CCCN)NC(=O)C(C(C)C)NC(=O)C2CCCN2C(=O)C(Cc2ccccc2)NC1=O (stereo unspecified) (cyclo(FPV[Orn]LFPV[Orn]L); configuration not given here) | 0.37
15 | CN(Cc1cnc2nc(N)nc(N)c2n1)c1ccc(C(=O)NC(CCC(=O)O)C(=O)O)cc1 (stereo unspecified) | 1.02
16 | CC(=O)OC1CCC2C3CCc4cc(O)ccc4C3CCC12C (stereo unspecified) | 1.05
17 | O=C1O[C@H](C(O)CO)C(O)=C1O (stereo partly specified) | 1.26
18 | CO/N=C(/C(=O)N[C@@H]1C(=O)N2C(C(=O)O)=C(CSc3nc(=O)c(O)nn3C)CS[C@H]12)c1csc(N)n1 | 1.24
19 | NCCCC(N)CC(=O)NCC1NC(=O)C(CO)NC(=O)C(N)CNC(=O)C(C2CCN=C(N)N2)NC(=O)/C(=C\NC(N)=O)NC1=O (stereo not drawn) (H-[Dap]S[Dap](ξβ3hOrn)[ΔAla(E,3-NHCONH2)][X1]; lactam 1-C; configuration not given here) | 1.09
20 | CCCCCCCCCCCCCCCC(=O)O[C@@H]1[C@@H](O)[C@@H](O)C([C@H](NC(=O)[C@@H]2C[C@@H](CCC)CN2C)[C@H](C)Cl)O[C@@H]1SC (stereo partly specified) | 0.95
21 | CO/N=C(/C(=O)NC1C(=O)N2C(C(=O)OC(C)OC(C)=O)=C(COC(N)=O)CSC12)c1ccco1 (stereo unspecified) | 1.02
22 | O=C(N[C@@H](CO)[C@H](O)c1ccc([N+](=O)[O-])cc1)C(Cl)Cl | 1.04
23 | C[C@]12C=CC(=O)C=C1CCC1C2[C@@H](O)C[C@@]2(C)C1CC[C@]2(O)C(=O)COC(=O)CCC(=O)O (stereo partly specified) | 1.14
24 | CC(=O)O[C@@]12CO[C@@H]1C[C@H](O)[C@@]1(C)C(=O)[C@H](O)C3=C(C)[C@@H](OC(=O)[C@H](O)[C@@H](NC(=O)OC(C)(C)C)c4ccccc4)C[C@@](O)([C@@H](OC(=O)c4ccccc4)C12)C3(C)C (stereo partly specified) | 0.18
25 | CC(C)(Oc1ccc(C(=O)c2ccc(Cl)cc2)cc1)C(=O)O | 1.21
26 | CC1=C(C(=O)O)N2C(=O)[C@@H](NC(=O)C(N)c3ccc(O)cc3)[C@H]2SC1 (stereo partly specified) | 1.4
27 | CCC(=O)OCC(=O)[C@@]1(OC(=O)CC)[C@@H](C)CC2C3CCC4=CC(=O)C=C[C@]4(C)C3(F)[C@@H](O)C[C@@]21C (stereo partly specified) | 1.37
28 | C/C=C\C1=C(C(=O)O)N2C(=O)C(NC(=O)C(N)c3ccc(O)cc3)C2SC1 (stereo unspecified) | 1.04
29 | C[C@H]1CC2C([C@@H](O)C[C@@]3(C)C2CC[C@]3(O)C(=O)COC(=O)CCC(=O)O)[C@@]2(C)C=CC(=O)C=C12 (stereo partly specified) | 1.04
30 | NCC1CCCCC1CC(=O)O (stereo unspecified) | 1.02
31 | CC1=C(C(=O)O)N2C(=O)[C@@H](NC(=O)[C@H](N)C3=CCC=CC3)C2SC1 (stereo partly specified) | 1.14
32 | CC[C@@H]1OC(=O)C[C@@H](O)[C@H](C)[C@@H](O[C@@H]2O[C@H](C)[C@@H](O)[C@H](N(C)C)[C@H]2O)[C@@H](CCN2C[C@H](C)C[C@H](C)C2)C[C@@H](C)C(=O)/C=C/C(C)=C\[C@@H]1CO[C@@H]1O[C@H](C)[C@@H](O)[C@@H](OC)[C@H]1OC | 1.07

Row | SMILES | normalised cell number
33 | CCC(C)C1NC(=O)C(CCN)NC(=O)C(NC(=O)C(CCN)NC(=O)C(NC(=O)C(CCN)NC(=O)CCCCC(C)C)C(C)O)CCNC(=O)C(C(C)O)NC(=O)C(CCN)NC(=O)C(CCN)NC(=O)C(C(C)CC)NC1=O (stereo unspecified) ({Heptanoyl(6-Me)}-[Dab]T[Dab][Dab][Dab]II[Dab][Dab]T; lactam 4-C; configuration not given here) | 0.9
34 | COc1cc(NS(C)(=O)=O)ccc1Cc1c2ccccc2nc2ccccc12 | 0.31
35 | C[C@H](N[C@@H](CCc1ccccc1)C(=O)O)C(=O)N1CCC[C@H]1C(=O)O | 1.03
36 | CC(CCC(=O)O)[C@H]1CCC2C3C(=O)C[C@@H]4CC(=O)CC[C@]4(C)C3CC(=O)[C@@]21C (stereo partly specified) | 1.05
37 | CC1OC1P(=O)(O)O (stereo unspecified) | 1.16
38 | CC1C/C=C/C=C/C=C/C=C/C(O[C@@H]2O[C@H](C)[C@@H](O)[C@H](N)[C@@H]2O)CC2OC(O)(CC(O)CC3OC3/C=C/C(=O)O1)CC(O)C2C(=O)O (stereo partly specified) | 1.06
39 | CC(=O)OCC(=O)[C@@]1(OC(C)=O)[C@@H](C)CC2C3C[C@H](F)C4=CC(=O)C=C[C@]4(C)[C@@]3(F)[C@@H](O)C[C@@]21C (stereo partly specified) | 1.34
40 | CC(C)c1c(C(=O)c2ccccc2)c(-c2ccccc2)c(-c2ccc(F)cc2)n1CC[C@@H](O)C[C@@H](O)CC(=O)O | 1.12
41 | CCC(C)C(=O)O[C@H]1C[C@H](O)C=C2C=C[C@H](C)[C@H](CC[C@@H](O)C[C@@H](O)CC(=O)O)C21 (stereo partly specified) | 1.14
42 | C#C[C@]1(OC(C)=O)CCC2C3CCC4=C/C(=N/O)CCC4C3CC[C@@]21CC (stereo partly specified) | 0.76
43 | CC(=O)O[C@]1(C(C)=O)CCC2C3C=C(Cl)C4=CC(=O)CC[C@]4(C)C3CC[C@@]21C (stereo partly specified) | 1.21
44 | N[C@H](Cc1cc(I)c(Oc2ccc(O)c(I)c2)c(I)c1)C(=O)O | 0.99
45 | CC(C)(C)NC[C@H](O)COc1ccccc1C1CCCC1 | 1.17
46 | COCC1=C(C(=O)OC(C)OC(=O)OC(C)C)N2C(=O)[C@@H](NC(=O)/C(=N/OC)c3csc(N)n3)[C@H]2SC1 (stereo partly specified) | 0.99
47 | CCCCCCCCCCC[C@@H](C[C@H]1OC(=O)[C@H]1CCCCCC)OC(=O)[C@@H](CC(C)C)NC=O | 1.07
48 | Cc1c2oc3c(C)ccc(C(=O)OC(C)C4NC(=O)C(C(C)C)N(C)C(=O)CN(C)C(=O)C5CCCN5C(=O)C(C(C)C)NC4=O)c3nc-2c(C(=O)OC(C)C2NC(=O)C(C(C)C)N(C)C(=O)CN(C)C(=O)C3CCCN3C(=O)C(C(C)C)NC2=O)c(N)c1=O (stereo unspecified) (I: cyclo([Sar][NMeV]TVP) / II: cyclo([Sar][NMeV]TVP); linker I:3-II:3 via Actinocin(9to1); configuration not given here) | 0.49
49 | OC[C@H]1OC([S-])[C@H](O)[C@@H](O)[C@@H]1O.[Au+] (stereo partly specified) | 0.95
50 | CC(C)=CCC/C(C)=C/COc1ccc2ccc(=O)oc2c1 | 0.99
51 | NC(Cc1c[nH]c2ccccc12)C(=O)O (stereo unspecified) | 1.22
